# Data reported in PubChem BioAssay AID2073 (Sanford-Burnham Center for Chemical Genomics, 2009).
# Among all 290,000 compounds or so, about 570 (0.2%) were called active. About 1% were inconclusive and are not listed. This is one part of a sample in which actives are shown more often than they occur. Rule as the data show it: active = inhibition mostly above about 51% (no sharp cut-off); inconclusive = no clear call, values can overlap the other calls; inactive = mostly below about 53%.
# Target: Voltage-dependent N-type calcium channel subunit alpha-1B (Homo sapiens) (UniProt Q00975)
# Sequence (Q00975 whole entry, looked up): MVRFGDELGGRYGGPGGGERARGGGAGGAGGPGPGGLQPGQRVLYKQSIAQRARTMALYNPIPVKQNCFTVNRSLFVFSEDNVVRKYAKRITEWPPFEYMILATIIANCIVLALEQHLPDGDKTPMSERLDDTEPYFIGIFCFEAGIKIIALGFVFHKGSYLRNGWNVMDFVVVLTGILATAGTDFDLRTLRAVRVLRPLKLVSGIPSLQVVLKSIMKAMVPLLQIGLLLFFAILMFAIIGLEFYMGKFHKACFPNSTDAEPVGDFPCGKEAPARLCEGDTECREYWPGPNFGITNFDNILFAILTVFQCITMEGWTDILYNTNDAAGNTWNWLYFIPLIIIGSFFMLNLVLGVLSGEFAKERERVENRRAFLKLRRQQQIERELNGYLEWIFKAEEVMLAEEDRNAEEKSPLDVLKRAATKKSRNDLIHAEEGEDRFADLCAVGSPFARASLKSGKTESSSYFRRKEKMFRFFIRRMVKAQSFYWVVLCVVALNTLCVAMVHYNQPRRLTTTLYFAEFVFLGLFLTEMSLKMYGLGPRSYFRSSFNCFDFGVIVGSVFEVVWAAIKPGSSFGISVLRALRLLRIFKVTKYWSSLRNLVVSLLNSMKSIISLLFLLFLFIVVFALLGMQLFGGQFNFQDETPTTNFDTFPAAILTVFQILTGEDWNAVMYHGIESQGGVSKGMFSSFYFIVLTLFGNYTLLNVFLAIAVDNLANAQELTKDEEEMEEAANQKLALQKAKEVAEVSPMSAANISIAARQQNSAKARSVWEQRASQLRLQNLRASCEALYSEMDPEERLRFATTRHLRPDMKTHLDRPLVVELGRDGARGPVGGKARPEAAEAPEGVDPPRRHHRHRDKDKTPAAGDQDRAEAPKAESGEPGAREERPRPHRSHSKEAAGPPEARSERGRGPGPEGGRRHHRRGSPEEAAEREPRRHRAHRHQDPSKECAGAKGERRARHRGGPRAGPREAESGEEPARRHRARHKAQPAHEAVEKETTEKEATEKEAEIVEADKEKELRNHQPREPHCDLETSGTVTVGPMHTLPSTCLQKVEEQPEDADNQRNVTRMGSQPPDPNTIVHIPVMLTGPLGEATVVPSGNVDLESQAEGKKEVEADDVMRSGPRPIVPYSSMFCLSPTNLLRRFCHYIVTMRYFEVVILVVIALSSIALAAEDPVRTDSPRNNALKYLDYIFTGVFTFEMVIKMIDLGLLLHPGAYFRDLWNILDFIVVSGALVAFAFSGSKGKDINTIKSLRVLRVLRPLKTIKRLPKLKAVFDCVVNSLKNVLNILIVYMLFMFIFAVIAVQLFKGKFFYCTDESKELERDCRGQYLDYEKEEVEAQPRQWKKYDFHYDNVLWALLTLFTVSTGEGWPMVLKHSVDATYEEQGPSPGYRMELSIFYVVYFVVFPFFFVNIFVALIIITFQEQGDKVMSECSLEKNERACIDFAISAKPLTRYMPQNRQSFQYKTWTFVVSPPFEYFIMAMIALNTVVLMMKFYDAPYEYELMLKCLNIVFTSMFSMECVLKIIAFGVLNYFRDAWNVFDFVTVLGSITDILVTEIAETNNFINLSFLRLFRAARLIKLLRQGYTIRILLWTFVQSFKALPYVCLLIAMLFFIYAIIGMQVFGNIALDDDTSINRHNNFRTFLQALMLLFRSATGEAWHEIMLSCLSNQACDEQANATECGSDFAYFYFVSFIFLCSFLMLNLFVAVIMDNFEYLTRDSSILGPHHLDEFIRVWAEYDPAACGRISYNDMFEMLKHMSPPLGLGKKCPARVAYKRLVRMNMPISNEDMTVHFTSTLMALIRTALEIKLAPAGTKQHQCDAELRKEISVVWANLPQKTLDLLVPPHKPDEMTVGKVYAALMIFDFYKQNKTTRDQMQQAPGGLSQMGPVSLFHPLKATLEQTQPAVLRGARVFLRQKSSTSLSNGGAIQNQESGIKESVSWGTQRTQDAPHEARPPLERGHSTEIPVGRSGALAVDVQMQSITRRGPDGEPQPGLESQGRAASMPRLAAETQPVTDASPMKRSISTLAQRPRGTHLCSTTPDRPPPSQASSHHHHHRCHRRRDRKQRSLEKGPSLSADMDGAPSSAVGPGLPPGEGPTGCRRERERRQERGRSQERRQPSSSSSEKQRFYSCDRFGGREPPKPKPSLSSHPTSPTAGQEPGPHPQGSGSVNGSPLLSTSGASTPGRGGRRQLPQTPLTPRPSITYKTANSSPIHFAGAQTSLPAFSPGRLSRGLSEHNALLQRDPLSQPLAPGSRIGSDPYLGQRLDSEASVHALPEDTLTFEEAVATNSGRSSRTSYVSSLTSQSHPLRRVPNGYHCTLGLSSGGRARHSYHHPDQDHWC
# Experiment: inhibitors of Mint1-CaV2.2 protein interaction, biochemical, HTRF (AID 2073)
# Conditions: at 20 µM, stronger effect = higher value
# [1] = measured here: average of repeat tests
SMILES,inhibition,inhibition [1]
CCOC(=O)CNC(=O)c1cc(-c2ccc3c(c2)OCCO3)oc1C,10.9% (inactive),
COc1ccc(-n2nc(C(=O)NCC(=O)NCc3ccc(F)cc3)c3ccccc3c2=O)cc1,8.9% (inactive),
Cc1cc(C)cc(C(N)=Nc2cccc(C#N)c2)c1,4.9% (inactive),
CC(C)c1ccc(/C=C2\SC(N3CCOCC3)=NC2=O)cc1,-2.3% (inactive),
O=C(CCNC(=O)N1CCn2c1nc1ccccc12)NCc1ccccc1,-1.3% (inactive),
OCCNc1nc(-c2ccccc2)c2cc(Cl)ccc2n1,15.1% (inactive),
CCNc1nc(-c2cc(C)n(Cc3ccco3)c2C)cs1,71.4% (inactive),-8.8%
O=C(NNC(=S)NC(=O)c1ccccc1)c1ccc([N+](=O)[O-])cc1,-13% (inactive),
OC[C@@H]1CCCN1Cc1cn(-c2ccccc2)nc1-c1ccc2c(c1)OCO2,8.1% (inactive),
C(=C\c1nc2ccccc2[nH]1)/c1ccccc1,5.8% (inactive),
O=C(/C=C/c1ccc(Cl)cc1)N(Cc1ccccc1)c1ccccn1,22.8% (inactive),
CCOC(=O)c1ccc(N2C(=O)c3n[nH]c(-c4ccco4)c3C2c2cccc([N+](=O)[O-])c2)cc1 (stereo unspecified),27.2% (inactive),
O=C(O)c1cccc(NC(=O)c2ccc3c(c2)C(=O)N(c2cccc([N+](=O)[O-])c2)C3=O)c1,26.4% (inactive),
O=C(CN1CCCCCC1=O)N1CCN(S(=O)(=O)c2cccs2)CC1,14.5% (inactive),
CCOC(=O)c1ccc(N2C(=O)c3n[nH]c(C)c3C2c2ccco2)cc1 (stereo unspecified),-2.1% (inactive),
CCOc1ccccc1C(=O)NC(C(=O)Nc1cccnc1)C(C)C (stereo unspecified),3.3% (inactive),
C=C(C)CSc1[nH]c(=O)cc(C)c1C#N,1.3% (inactive),
CNC(=O)c1c(C)[nH]c(=S)c(C#N)c1-c1ccco1,-35.6% (inactive),
CC(=O)Nc1ccc(NC(=O)c2cc(-c3cc(C)c(C)cc3O)n[nH]2)cc1,-5.1% (inactive),
Cc1c(CCC(=O)O)c(=O)oc2cc(OCc3cccc(F)c3)ccc12,16.2% (inactive),
CC(=O)Nc1ccc(C(=O)/C=C/c2ccco2)cc1,30.9% (inactive),
O=C(CSc1nc2ccccc2c(=O)[nH]1)Nc1ccccc1O,-8.6% (inactive),

SMILES,inhibition,inhibition [1]
O=C(CCC(=O)N(CC(=O)NC1CCCCC1)Cc1ccccc1)Nc1ccccn1,-13% (inactive),
CCC(=O)Nc1ccc(C(=O)CSc2nc3ccccc3[nH]2)cc1,54.5% (active),
COCCNC(=O)c1cccc(Nc2nc(-c3ccccc3)c3cc(Cl)ccc3n2)c1,54.5% (active),
N#Cc1c(N)n(Cc2ccccc2)c(=O)c2cc([N+](=O)[O-])ccc12,2% (inactive),
O=[N+]([O-])c1cc(Cl)ccc1N1CCCC1,-1.5% (inactive),
COc1cc(NC(=O)c2ccccc2)c(OC)cc1NC(=O)Cc1cccs1,51.4% (active),
Cc1cc(C)c2nc(NC(=O)c3cccc(S(=O)(=O)N4CCc5ccccc54)c3)sc2c1,6.3% (inactive),
O=C(N/N=C/c1sc(N2CCOCC2)nc1-c1ccccc1)c1cccc(S(=O)(=O)N2CCOCC2)c1,21.2% (inactive),
C[C@H]1c2cccc(O)c2C(O)=C2C(=O)[C@]3(O)C(O)=C(C(N)=O)C(=O)[C@@H](N(C)C)[C@@H]3[C@@H](O)[C@@H]21,13.4% (inactive),
CC(C)C(=O)N1CCN(c2ccc(NC(=O)c3cccs3)cc2Cl)CC1,0.8% (inactive),
O=C(CN1CCOCC1)Nc1cccc(S(=O)(=O)N2CCCCCC2)c1,-5.9% (inactive),
COc1ccc(-c2noc(N3CCC(C(=O)Nc4ccccc4Cl)CC3)n2)cc1,1.9% (inactive),
O=C(O)C=C1CCN(c2ncc(C(F)(F)F)cc2Cl)CC1,13.7% (inactive),
CSc1nc(N2CCN(c3ccccc3)CC2)cc(N2CCN(c3ccccc3)CC2)n1,18.7% (inactive),
O=C(NC(=S)Nc1cccc(S(=O)(=O)NC2=NCCC2)c1)c1cc(-c2ccco2)nc2ccccc12,61% (inactive),23.6%
Cc1ncoc1C(=O)Nc1ncc([N+](=O)[O-])s1,68% (active),
CCOC(=O)c1ccc(-n2cncn2)nc1,-2.2% (inactive),
COc1ccc(C2C(Oc3ccccc3)C(=O)N2c2cc(C)ccc2C)cc1OC (stereo unspecified),-3.8% (inactive),
CCn1c(SCc2ccc(C)cc2)nnc1-c1cnccn1,1.9% (inactive),
CCCN1CCC(=O)N([C@H](CO)c2ccccc2)CC1,5.6% (inactive),
CCOC(=O)C1=C(Cc2ccc(C)cc2)C(=O)c2ccccc2C1=O,36% (inactive),
CCOC(=O)C(O)(CC(=O)c1ccc(OC)cc1)C(F)(F)F (stereo unspecified),-6.5% (inactive),

SMILES,inhibition,inhibition [1]
O=C(O)C(O)c1ccco1 (stereo unspecified),65.3% (active),
COc1ccc(CN2C(=O)Cc3c2nc(N)c2c(N)nc(N4CCCCC4)c(C#N)c32)cc1,24.2% (inactive),
CCc1ccccc1NC(=S)NC1CC2CCC(C1)N2Cc1ccc(F)cc1 (stereo unspecified),-9.8% (inactive),
CCOC(=O)c1cc2c(=O)n3ccccc3nc2n(Cc2ccco2)c1=NC(=O)c1ccc(OC)cc1OC,66.1% (active),
COc1ccc(NC(=O)CCC(=O)N(Cc2ccc(OC)c(OC)c2)c2nccs2)cc1,6% (inactive),
Cc1cc(=O)c2ccc(Cl)cc2[nH]1,0.7% (inactive),
COc1ccc(C(NC(=O)CC(C)C)c2c(O)ccc3ccccc23)cc1 (stereo unspecified),15.2% (inactive),
COc1cc(/C=C(\C#N)c2nc3ccccc3s2)cc([N+](=O)[O-])c1O,40.5% (inactive),
C=C1CCC[C@]2(C)C[C@H]3OC(=O)C(CN(Cc4ccc(OC)c(OC)c4)CC(C)O)[C@H]3CC12 (stereo partly specified),6.9% (inactive),
CCc1ccccc1NC(=O)COc1ccc(N2CC(C(N)=O)CC2=O)cc1 (stereo unspecified),11.4% (inactive),
CCOC(=O)c1sc2nc3c(SCC(=O)O)cc(C(=O)c4ccccc4O)cn3c(=O)c2c1C,53.3% (active),
O=S(=O)(Nc1cc(Sc2cccc3cccnc23)c(O)c2ccccc12)c1ccc(F)cc1,-17% (inactive),
CCNC(=O)NC(=O)COC(=O)C1CSC2(C)CCC(=O)N12 (stereo unspecified),3.1% (inactive),
CC1=CC(=O)c2c(O)ccc(O)c2C1=O,85.1% (active),
CCn1cc(C(=O)Nc2ccc(F)c(F)c2)cn1,8.5% (inactive),
CCCc1[nH]c(=O)c(C#N)c2c1COC(C)(C)C2,-5.3% (inactive),
O=C1CCCC(=NCc2ccco2)C1,-7.5% (inactive),
CC(C)Oc1ccc(/C=C(\NC(=O)/C=C/c2ccco2)C(=O)NCCc2nc3ccccc3[nH]2)cc1,9.4% (inactive),
NS(=O)(=O)c1ccc(N=Nc2c(O)ccc3ccccc23)cc1,64.4% (active),
O=C(CSc1nnc(SCc2ccccc2)s1)N/N=C/c1c[nH]c2ccccc12,44.7% (inactive),
